Holding throughout (type): functional
Test [1] deals with Plasmodium falciparum. Briefly: GSK_TCMDC: Inhibition of Plasmodium falciparum 3D7 in whole red blood cells, using parasite LDH activity as an index of growth. Test compounds present at 2uM.
Test [2] has as its system Plasmodium falciparum. Put plainly: GSK_TCMDC: Inhibition of Plasmodium falciparum Dd2 in whole red blood cells, using parasite LDH activity as an index of growth. Test compounds present at 2uM.
The test system of test [3] is HepG2. Briefly: GSK_TCMDC: Percent inhibition of human HepG2 cell line. Test compounds present at 10uM.

From ChEMBL document CHEMBL1157539, “Thousands of chemical starting points for antimalarial lead identification” (Nature, 2010) come the findings set out here.

In general, Inhibition refers to how much of the control response was suppressed. Low values mean little suppression, high ones strong suppression.

With `NC1=NC(c2ccccc2)(c2ccccc2)C(=O)N1Cc1ccccc1Br.O=CO`, the values for the Inhibition in test [1], in test [2] and in test [3] were 93%, 38% and 36%, respectively.
As for `COc1cc2cc(-c3nc4ccccc4[nH]3)c(N)nc2cc1OC.Cl`, the Inhibition in test [1] came to 100%; in test [2], 100%; in test [3] it was 91%.
In the case of `O=C(Nc1ccc2c(c1)CCC2)N[C@H]1CCN(Cc2ccc(OCCCN3CCCCC3)cc2)C1`, the Inhibition in test [1] is 96%; in test [2], 0%; in test [3] it was 9%.
Turning to `CSc1ccc(C=CC(=O)NC(=O)c2ccccc2O)cc1`, the Inhibition is 97% in test [1], 96% in test [2] and 2% in test [3].
Taken in the same sequence, the figures for `CCCCNc1c(CC)c(C)c(C#N)c2nc3ccccc3n12` were 100%, 100% and 3%.
Turning to `COc1ccc(CN2CCC(CNCCc3c(Cl)cccc3Cl)CC2)cc1.O=C(O)C(F)(F)F`, the Inhibition is recorded as 98% in test [1], 69% in test [2] and 45% in test [3].
On the same counts, the results for `O=C(/C=C/c1ccc(CNCCN2CCOCC2)cc1)NCCc1ccccc1` are 94%, 3% and 9%.
Taken in the same sequence, the figures for `Nc1nccc(-c2ccc3c(-c4cccc(F)c4)cnc(N)c3c2)n1` were 93%, 44% and 41%.
Taken in the same sequence, the figures for `O=C(/C=C/c1ccc(Cl)c(Cl)c1)NC1CCN(CCCNC(=O)c2cccc(Cl)c2)CC1.O=C(O)C(F)(F)F` were 100%, 28% and 36%.
Regarding `O=C(/C=C/c1ccc(Cl)c(Cl)c1)NCCCCCCN1CCCN(C(=O)Nc2cccc(C(F)(F)F)c2)CC1`, the Inhibition in test [1] stood at 95%; in test [2], 0%; in test [3], 25%.
For `N#Cc1ccc(CN2CCC(Oc3ccc(NC(=O)c4cccs4)cc3Cl)C2)cc1.O=C(O)C(F)(F)F` (centres undefined), the Inhibition in test [1] turned out to be 96%; in test [2], 95%; in test [3], 31%.
Taken in the same sequence, the figures for `CC(C)(CN)c1nc(-c2ccc(Cl)c(O)c2)c(-c2ccnc(N)n2)[nH]1` were 95%, 95% and 34%.
On the same counts, the results for `NCc1ccc(CNCc2cccc(-c3ccc(-c4nc5cc(C(F)(F)F)ccc5[nH]4)cc3)c2)cc1.O=C(O)C(F)(F)F` are 98%, 90% and 13%.
On the same counts, the results for `CC(=O)Oc1cc(C)ccc1C1CCN(CCCCNC(=O)c2ccc(NC(=O)c3ccc(Cl)cc3)cc2)CC1` are 100%, 57% and 12%.
Take `O=C(O)C(F)(F)F.c1ccc2[nH]c(-c3ccc(-c4ccc(CN5CCCCC5)cc4)cc3)nc2c1`: the Inhibition in test [1] turned out to be 99%; in test [2], 100%; in test [3] it was 27%.
On the same counts, the results for `Cn1nc(C(F)(F)F)c(-c2ccc(Br)cc2)c1NC(=O)Cc1ccccc1F` are 100%, 100% and 6%.
Taken in the same sequence, the figures for `Cc1[nH]n(-c2cccc(Cl)c2)c(=O)c1-c1ccc(Cl)cc1` were 99%, 41% and 0%.
On the same counts, the results for `Cc1cc2nc(-c3ccc(C(=O)NC4CCN(Cc5ccccc5)CC4)s3)[nH]c2cc1C` are 99%, 82% and 33%.
